Five compounds from PubChem BioAssay can be followed below.

Experiment [1] is described as follows: yeast TOR pathway RPL19A-GFP modulators, primary screen, cell-based, S. cerevisiae, multiplex flow cytometry (AID 1862; in the data active = percent of DMSO control GFP below about 86%;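 note: lower values mimic rapamycin by blocking the RPL19A rise seen in DMSO cells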). To be noted: S. cerevisiae RPL19A-GFP strain, flow cytometry fluorescence, 3 h; at 10 µM; stronger effect = lower value. In general terms: Flow cytometry measures light scatter and fluorescence of single cells or particles in a stream.
A short description of experiment [2]: modulators of MEP2-GFP levels in yeast, primary screen, S. cerevisiae, multiplex flow cytometry (AID 1867;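 active = GFP response, as percent of the DMSO control, above the screen-wide mean plus 3 SD, about 139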;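 note: median GFP channel fluorescence of barcode-gated MEP2-GFP cells measured by flow cytometry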). To be noted: S. cerevisiae MEP2-GFP strain, 3 h, at 10 µM, stronger effect = higher value, 100% means same as DMSO wells.
A short description of experiment [3]: modulators of CIT2-GFP expression in yeast, primary screen, S. cerevisiae, GFP fusion, multiplex flow cytometry (AID 1870;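 active = percent response above a set limit, the screen-wide mean plus 3 SD, cut at about 130% in these data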;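 note: barcoded CIT2-GFP strain pooled with four other GFP strains with rapamycin as positive control; median GFP fluorescence per well over plate mean of DMSO wells so 100% = DMSO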). Conditions: 3 h, at 10 µM, stronger effect = higher value.
Experiment [4] can be described thus: modulators of LAP4-GFP expression in yeast, primary screen, S. cerevisiae, multiplex flow cytometry (AID 1873;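 active = GFP signal, as percent of the solvent control, above the screen mean plus 3 SD, about 149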). To be noted: 3 h, at 10 µM, stronger effect = higher value.
Experiment [5] in a line: modulators of AGP1-GFP expression in yeast TOR pathway, primary screen, cell-based, multiplex flow cytometry, S. cerevisiae (AID 1887;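 active = GFP signal above the screen-wide mean plus 3 SD, that is over about 124.5% of the solvent control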;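 note: AGP1-GFP fusion strain of S. cerevisiae within a five-strain barcoded multiplex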). To be noted: 3 h, at 10 µM, stronger effect = higher value.
A short description of experiment [6]: inhibitors of CD8+ T cell-vesicle binding, pilot screen, LFA-1/ICAM-1 modulator project, MLPCN validation set, flow cytometry (AID 2523;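 active = response below a set limit, under 55% cells CD8-positive and vesicle-bound, and CD8 cells' 90th-percentile brightness under 279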;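 for vesicle binding response: mean PE anti-B7-1 fluorescence of CD8+ cells relative to row control; 100% = QL9-loaded vesicles with DMSO vehicle in the same plate row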). To be noted: 2C mouse CD8+ T cells, at 7 µM, stronger effect = lower value; double positive events: measured here: CD8+/vesicle+ event percentage.
For experiment [7], the target named is Integrin beta-1 (Homo sapiens) + Integrin alpha-4 (Homo sapiens) (UniProt P13612+P05556). Kind of experiment: inhibition of HUTS-21 binding to VLA-4, pilot screen, VLA-4 allosteric modulator project, U937 cells, HUTS-21 mAb, flow cytometry, validation set (AID 2674;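 active = inhibition above 50%, about 3 SD of the validation set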;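 note: antibody binding induced by the VLA-4 ligand LDV present at three times its Kd; 0% = LDV ligand with antibody and no compound and 100% = antibody without LDV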). Conditions: HUTS-21 LIBS mAb binding, at 6.7 µM, stronger effect = higher value, binding induced by LDV ligand.

A short description of experiment [8]: superoxide lowering in aged yeast cells, pilot screen, validation compound set (AID 2706;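 active = superoxide response below 65% of plate, a cut near 3 SD across the whole screen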;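 note: yeast exposed to compound for one week at 30 degrees C before staining; 100% = mean of all compound wells on the same plate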). To be noted: S. cerevisiae aging, superoxide DHE fluorescence; at 10 µM; stronger effect = lower value.
For experiment [9], the target named is Beta-adrenergic receptor kinase 1 (Homo sapiens) (UniProt P25098). Kind of experiment: GRK2 binders displacing RNA aptamer, biochemical, validation, human GRK2, bead flow cytometry (AID 488806;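 active = aptamer binding inhibition above 30%, about 3 SD of noise from non-fluorescent compounds; inactive = inhibition at or below 30%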). Conditions: bead-bound GRK2, FAM-aptamer displacement, at 10 µM, stronger effect = higher value.
In experiment [10] the target is Beta-2 adrenergic receptor (Homo sapiens) (UniProt P07550). Kind of experiment: beta2AR agonists driving receptor internalization, pilot screen, cell-based, FAP fluorogen, flow cytometry, validation set (AID 504459;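 active = percent response above 42, roughly 3 SD of non-fluorescent test compounds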;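 note: agonist-driven loss of surface beta2AR via internalization measured by FAP dye flow cytometry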). Conditions: Am2.2-beta2AR cells, FAP surface receptor flow cytometry; at 10 µM; stronger effect = higher value.
In experiment [11] the target is AP-2 complex subunit beta (Homo sapiens) (UniProt P63010). In words: inhibitors of arrestin peptide binding to AP2, pilot screen, biochemical, validation set, GST-AP2 beads, flow cytometry (AID 504541;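 active = inhibition above 54%, about 3 SD of non-fluorescent compounds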;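 note: AP2 carries R879A mutation and is captured from E. coli lysate; bead-bound FITC arrestin peptide fluorescence measuring arrestin peptide binding to AP2; 0% = DMSO wells and 100% = excess unlabeled arrestin peptide control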). To be noted: FITC arrestin peptide, at 10 µM, stronger effect = higher value, AP2 beta2 appendage fragment, R879A mutant.
The nature of experiment [12]: yeast V-ATPase proton transport modulators, S. cerevisiae, pHLuorin, HTS validation (AID 504600; in the data active = response above about 15%;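 note: plate controls were DMSO for no effect and reference compound for full effect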). To be noted: S. cerevisiae pHLuorin cytosolic pH, at 10 µM, stronger effect = higher value.
For experiment [13], the system named is anti-desmoglein-3 scFv antibody binding to human DSG3. In words: inhibitors of anti-DSG3 scFv binding to DSG3, pilot screen, biochemical, validation compound set, bead-based, flow cytometry (AID 588368;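 active = binding below the plate cutoff, the plate median minus 3 SD, with a reading above zero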;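 note: signal is the median channel fluorescence of bead-bound GFP antibody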). Conditions: Protein G beads, DSG3-Fc, scFv-GFP binding, at 10 µM, stronger effect = lower value.
Experiment [14] is described as follows: inhibitors of fungal efflux pumps CDR1, CDR2, MDR1, pilot screen, validation compound set, multiplex, phenotypic (AID 588506;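 active = efflux inhibition above 0.42, the validation set average plus 4 SD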;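 note: Nile Red retained in cells so higher fluorescence means more efflux inhibition; 0 = negative control wells and 1 = enniatin B 25 µM full block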). Conditions: S. cerevisiae pump-expressing triplex, Nile Red efflux flow cytometry; at 10 µM; stronger effect = higher value; the pumps come from Candida albicans.
Experiment [15] concerns the target ATP-binding cassette sub-family B member 6 (Homo sapiens) (UniProt Q9NP58). In words: ABCB6 transporter inhibitors, pilot screen, K562-ABCB6 cells, flow cytometry, validation set (AID 588550).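 Note: 0% = DMSO wells and 100% = benzethonium chloride 70 µM positive control.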 To be noted: K562-ABCB6 porphyrin accumulation, 1 h, at 10 µM, stronger effect = higher value.
Experiment [16] in a line: promoters of myeloid differentiation in arrested cells, primary screen, cell-based, GFP/MAC1 double positive, flow cytometry, validation set (AID 588685;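 active = differentiation response of at least 50%, scaled between solvent and reference control, from cells with both markers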;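 note: compound exposure lasts four days before antibody staining and flow analysis; 0% = DMSO wells and 100% = 5 µM fulvestrant positive control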). To be noted: ER-HoxA9 marrow cells, stronger effect = higher value, normalized: vehicle 0, fulvestrant 100.

SMILES strings stand for the structures. Results filed as inconclusive are left out. Active and inactive are the calls of the source.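 Rule for the calls, unless noted: active = inhibition above the screen-wide mean plus 3 SD, about 51%; inactive = the rest.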 Peptide text beside a SMILES is read from it.

ATP-binding cassette sub-family B member 6 (Homo sapiens), sequence (Q9NP58 whole entry, looked up): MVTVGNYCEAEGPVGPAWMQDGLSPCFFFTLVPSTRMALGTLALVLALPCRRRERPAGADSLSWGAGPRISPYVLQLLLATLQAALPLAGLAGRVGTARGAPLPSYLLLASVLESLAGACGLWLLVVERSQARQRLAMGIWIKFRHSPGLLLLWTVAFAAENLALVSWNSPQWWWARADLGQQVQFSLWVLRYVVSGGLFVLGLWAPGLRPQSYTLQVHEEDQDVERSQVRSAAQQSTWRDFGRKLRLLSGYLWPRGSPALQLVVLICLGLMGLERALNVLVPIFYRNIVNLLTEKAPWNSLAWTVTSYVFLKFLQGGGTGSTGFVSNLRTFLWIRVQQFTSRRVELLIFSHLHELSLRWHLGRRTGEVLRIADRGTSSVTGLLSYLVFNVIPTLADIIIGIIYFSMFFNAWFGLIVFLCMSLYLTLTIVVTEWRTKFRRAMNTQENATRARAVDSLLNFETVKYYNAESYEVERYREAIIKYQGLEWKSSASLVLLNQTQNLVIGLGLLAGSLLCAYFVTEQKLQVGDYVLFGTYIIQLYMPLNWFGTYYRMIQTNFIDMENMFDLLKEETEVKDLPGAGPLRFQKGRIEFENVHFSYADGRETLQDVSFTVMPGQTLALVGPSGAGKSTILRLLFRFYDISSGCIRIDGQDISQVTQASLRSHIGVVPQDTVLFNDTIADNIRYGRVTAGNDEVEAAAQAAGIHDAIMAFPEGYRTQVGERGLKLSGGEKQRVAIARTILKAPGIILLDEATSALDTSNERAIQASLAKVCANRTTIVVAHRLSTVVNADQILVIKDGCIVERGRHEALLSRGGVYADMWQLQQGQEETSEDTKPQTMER
Beta-2 adrenergic receptor (Homo sapiens), sequence (P07550 whole entry, looked up): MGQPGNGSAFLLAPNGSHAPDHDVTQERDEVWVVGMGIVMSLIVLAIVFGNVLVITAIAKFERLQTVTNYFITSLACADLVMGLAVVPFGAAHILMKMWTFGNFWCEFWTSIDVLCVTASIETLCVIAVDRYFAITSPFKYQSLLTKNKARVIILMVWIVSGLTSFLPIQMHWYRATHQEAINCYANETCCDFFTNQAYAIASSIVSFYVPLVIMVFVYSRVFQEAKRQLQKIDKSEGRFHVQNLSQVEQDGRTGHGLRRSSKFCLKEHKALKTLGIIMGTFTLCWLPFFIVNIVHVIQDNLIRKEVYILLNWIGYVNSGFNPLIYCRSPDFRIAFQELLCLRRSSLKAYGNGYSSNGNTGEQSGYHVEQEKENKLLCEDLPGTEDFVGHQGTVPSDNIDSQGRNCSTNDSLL
Beta-adrenergic receptor kinase 1 (Homo sapiens), sequence (P25098 whole entry, looked up): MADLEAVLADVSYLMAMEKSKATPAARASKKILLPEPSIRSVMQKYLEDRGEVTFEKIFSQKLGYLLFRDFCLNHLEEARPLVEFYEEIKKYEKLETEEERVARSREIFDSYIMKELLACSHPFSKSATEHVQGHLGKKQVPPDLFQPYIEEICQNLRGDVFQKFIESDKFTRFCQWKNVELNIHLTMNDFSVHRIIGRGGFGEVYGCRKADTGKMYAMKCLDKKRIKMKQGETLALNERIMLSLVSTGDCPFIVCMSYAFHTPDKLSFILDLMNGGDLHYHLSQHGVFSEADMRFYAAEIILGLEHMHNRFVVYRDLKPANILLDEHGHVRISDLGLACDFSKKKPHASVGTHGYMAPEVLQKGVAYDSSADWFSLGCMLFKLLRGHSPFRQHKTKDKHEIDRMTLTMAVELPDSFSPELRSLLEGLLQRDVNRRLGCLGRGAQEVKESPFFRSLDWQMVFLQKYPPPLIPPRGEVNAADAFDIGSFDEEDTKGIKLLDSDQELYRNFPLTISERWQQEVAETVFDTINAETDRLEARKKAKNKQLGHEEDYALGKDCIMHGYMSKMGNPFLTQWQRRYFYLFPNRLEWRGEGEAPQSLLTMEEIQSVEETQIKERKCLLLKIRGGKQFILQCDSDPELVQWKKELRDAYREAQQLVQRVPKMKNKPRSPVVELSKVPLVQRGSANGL
Integrin beta-1 (Homo sapiens) + Integrin alpha-4 (Homo sapiens), sequence (P05556 whole entry, looked up): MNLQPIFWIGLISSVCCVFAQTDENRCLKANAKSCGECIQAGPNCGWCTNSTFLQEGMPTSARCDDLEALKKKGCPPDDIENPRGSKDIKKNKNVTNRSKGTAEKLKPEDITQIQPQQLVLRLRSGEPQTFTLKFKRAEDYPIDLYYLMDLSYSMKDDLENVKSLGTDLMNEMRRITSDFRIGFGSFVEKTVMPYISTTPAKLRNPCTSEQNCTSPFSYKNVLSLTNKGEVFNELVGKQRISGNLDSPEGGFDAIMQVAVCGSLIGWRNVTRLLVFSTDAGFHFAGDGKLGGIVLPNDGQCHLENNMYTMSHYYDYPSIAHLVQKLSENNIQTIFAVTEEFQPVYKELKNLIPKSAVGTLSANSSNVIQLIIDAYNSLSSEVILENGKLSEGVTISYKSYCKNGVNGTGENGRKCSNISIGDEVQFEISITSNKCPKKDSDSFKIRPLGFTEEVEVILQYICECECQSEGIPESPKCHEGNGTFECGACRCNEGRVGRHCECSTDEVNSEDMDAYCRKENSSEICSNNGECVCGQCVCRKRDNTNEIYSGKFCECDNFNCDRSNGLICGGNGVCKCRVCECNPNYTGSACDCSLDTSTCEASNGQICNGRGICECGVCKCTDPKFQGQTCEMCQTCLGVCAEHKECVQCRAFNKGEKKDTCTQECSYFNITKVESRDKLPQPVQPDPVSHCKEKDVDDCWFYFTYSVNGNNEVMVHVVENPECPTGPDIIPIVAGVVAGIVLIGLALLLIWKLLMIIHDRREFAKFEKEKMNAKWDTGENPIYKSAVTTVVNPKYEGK
Integrin beta-1 (Homo sapiens) + Integrin alpha-4 (Homo sapiens), sequence (P13612 whole entry, looked up): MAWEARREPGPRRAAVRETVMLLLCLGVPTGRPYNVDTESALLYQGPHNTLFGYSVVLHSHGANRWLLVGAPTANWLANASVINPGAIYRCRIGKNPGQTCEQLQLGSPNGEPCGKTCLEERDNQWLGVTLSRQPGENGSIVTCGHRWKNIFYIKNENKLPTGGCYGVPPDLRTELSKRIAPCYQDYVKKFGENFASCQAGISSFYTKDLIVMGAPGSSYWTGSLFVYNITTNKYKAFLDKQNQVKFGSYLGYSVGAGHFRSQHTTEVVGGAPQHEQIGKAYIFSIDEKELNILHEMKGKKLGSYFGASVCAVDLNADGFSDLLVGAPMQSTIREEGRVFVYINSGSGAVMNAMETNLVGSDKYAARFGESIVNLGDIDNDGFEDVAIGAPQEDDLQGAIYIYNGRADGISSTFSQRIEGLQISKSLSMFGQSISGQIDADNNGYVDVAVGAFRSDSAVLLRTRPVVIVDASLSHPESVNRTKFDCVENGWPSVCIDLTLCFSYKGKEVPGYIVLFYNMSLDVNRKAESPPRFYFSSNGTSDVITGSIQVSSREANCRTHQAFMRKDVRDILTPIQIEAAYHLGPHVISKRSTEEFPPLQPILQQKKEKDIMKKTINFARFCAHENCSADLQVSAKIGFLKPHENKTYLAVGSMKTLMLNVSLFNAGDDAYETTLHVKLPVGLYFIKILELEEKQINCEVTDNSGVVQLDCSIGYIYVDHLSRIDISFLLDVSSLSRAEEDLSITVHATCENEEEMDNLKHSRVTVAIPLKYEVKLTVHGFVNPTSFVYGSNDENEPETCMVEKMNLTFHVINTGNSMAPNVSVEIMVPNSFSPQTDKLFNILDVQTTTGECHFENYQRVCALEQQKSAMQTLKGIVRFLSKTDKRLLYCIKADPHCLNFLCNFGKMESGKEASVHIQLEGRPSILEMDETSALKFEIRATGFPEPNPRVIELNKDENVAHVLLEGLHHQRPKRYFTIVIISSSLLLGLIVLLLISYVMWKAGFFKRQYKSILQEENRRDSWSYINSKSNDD
AP-2 complex subunit beta (Homo sapiens), sequence (P63010 whole entry, looked up, the tested form may be a part, one chain of several): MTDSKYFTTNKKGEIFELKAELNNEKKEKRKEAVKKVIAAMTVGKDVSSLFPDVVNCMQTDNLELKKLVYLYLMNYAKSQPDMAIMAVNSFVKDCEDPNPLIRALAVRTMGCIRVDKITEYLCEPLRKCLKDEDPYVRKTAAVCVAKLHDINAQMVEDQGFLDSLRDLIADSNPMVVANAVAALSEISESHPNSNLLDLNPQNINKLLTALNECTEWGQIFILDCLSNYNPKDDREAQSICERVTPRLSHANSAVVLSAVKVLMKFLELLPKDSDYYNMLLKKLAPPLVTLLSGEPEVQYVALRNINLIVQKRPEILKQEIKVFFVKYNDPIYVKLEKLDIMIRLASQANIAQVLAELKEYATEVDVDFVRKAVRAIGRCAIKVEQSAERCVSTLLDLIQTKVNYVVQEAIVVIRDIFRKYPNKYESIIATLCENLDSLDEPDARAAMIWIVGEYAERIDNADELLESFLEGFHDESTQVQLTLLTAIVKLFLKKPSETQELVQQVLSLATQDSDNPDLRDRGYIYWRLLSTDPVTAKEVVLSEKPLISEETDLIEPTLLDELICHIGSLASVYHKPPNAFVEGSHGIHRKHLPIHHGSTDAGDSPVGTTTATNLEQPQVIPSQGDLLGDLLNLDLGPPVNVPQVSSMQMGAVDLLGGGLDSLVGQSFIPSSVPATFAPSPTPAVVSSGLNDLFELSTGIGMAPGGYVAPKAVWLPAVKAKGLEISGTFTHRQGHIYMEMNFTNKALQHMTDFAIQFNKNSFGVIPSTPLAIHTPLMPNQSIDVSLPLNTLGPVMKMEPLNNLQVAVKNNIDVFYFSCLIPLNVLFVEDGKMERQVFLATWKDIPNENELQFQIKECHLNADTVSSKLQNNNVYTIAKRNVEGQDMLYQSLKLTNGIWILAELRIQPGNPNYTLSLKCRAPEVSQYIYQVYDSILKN

Broadly, the inhibition is the relative decrease from the control value, in per cent. As for `C=C(C)C(=O)Nc1ccc(NC(C)C)cc1`, the percent of DMSO control GFP in experiment [1] was 104% (inactive). Also, the GFP response vs DMSO was 104% (inactive) in experiment [2] and 106% (inactive) in experiment [4]. Moreover, the percent response of DMSO control in [3] is 97.6% (inactive). Moreover, the GFP response, % of DMSO in experiment [5] was 101% (inactive). Also, the double positive events in [6] amounted to 66%. Also, the vesicle binding response in experiment [6] was 170% (inactive). Further, the values for the inhibition in experiment [7], in experiment [11] and in experiment [15] were 9.63% (inactive), 19.3% (inactive) and 0% (inactive), respectively. Further, in [8], the superoxide response (% of plate) was 96.6% (inactive). Besides, the aptamer binding inhibition in experiment [9] is 4% (inactive). In addition, the response was 0.61% (inactive) in [10] and -7.05% (inactive) in experiment [12]. Further, the binding (% of control) in [13] was 95.1% (inactive). Besides, the efflux inhibition (fraction of control) in experiment [14] was -0.09 (inactive). Further, the differentiation response in [16] was -8.96% (inactive).

For `COc1cc(CC(=O)NCCc2ccc(S(N)(=O)=O)cc2)cc(OC)c1OC`, the percent of DMSO control GFP in experiment [1] is 104% (inactive). In addition, the GFP response vs DMSO in experiment [2] is 103% (inactive); in [4] it was 114% (inactive). Moreover, the percent response of DMSO control in [3] was 102% (inactive). Also, the GFP response, % of DMSO in [5] is 111% (inactive). Further, in [6], the double positive events was determined as 66.9%. Also, the vesicle binding response in experiment [6] is 177% (inactive). Moreover, the values for the inhibition in experiment [7], in experiment [11] and in experiment [15] were 1.44% (inactive), -9.64% (inactive) and 4% (inactive), respectively. Moreover, the superoxide response (% of plate) in experiment [8] is 95.2% (inactive). Moreover, the aptamer binding inhibition in [9] is -4% (inactive). Also, the values for the response in [10] and in [12] were -8.65% (inactive) and 0.1% (inactive), respectively. Moreover, in [13], the binding (% of control) is 114% (inactive). The efflux inhibition (fraction of control) in [14] was -0.04 (inactive). Also, the differentiation response in experiment [16] is 0.92% (inactive).

For the compound `CC(=O)NC(CC(C)C)C(=O)NC(Cc1ccccc1)C(N)=O` (stereo not drawn) (Ac-Leu-Phe-NH2; configuration not given here), the percent of DMSO control GFP in experiment [1] is 101% (inactive). For the same compound, the GFP response vs DMSO in experiment [2] is 107% (inactive); in [4], 111% (inactive). Further, the percent response of DMSO control in experiment [3] is 98.6% (inactive). Besides, the GFP response, % of DMSO in [5] is 103% (inactive). In addition, in [6], the double positive events is 60.5%. In addition, in experiment [6], the vesicle binding response is 128% (inactive). Also, the inhibition was 20.4% (inactive) in experiment [7], -15.5% (inactive) in experiment [11] and 13% (inactive) in experiment [15]. Further, in experiment [8], the superoxide response (% of plate) is 91.8% (inactive). For the same compound, the aptamer binding inhibition in [9] is 2% (inactive). In addition, the values for the response in experiment [10] and in experiment [12] were 4.73% (inactive) and -1.63% (inactive), respectively. Also, the binding (% of control) in experiment [13] is 103% (inactive). For the same compound, in [14], the efflux inhibition (fraction of control) is -0.13 (inactive). In experiment [16], the differentiation response was -4.57% (inactive).

Consider `NC(N)=NC(N)=NCCc1ccccc1`, for which the percent of DMSO control GFP in [1] is 101% (inactive). Besides, the values for the GFP response vs DMSO in [2] and in [4] were 112% (inactive) and 94% (inactive), respectively. In addition, in experiment [3], the percent response of DMSO control is 100% (inactive). Also, the GFP response, % of DMSO in experiment [5] is 100% (inactive). In [6], this compound returned a double positive events of 59.4%. In addition, in [6], the vesicle binding response is 210% (inactive). The inhibition in [7] is 3.7% (inactive); in experiment [11], 7.19% (inactive); in experiment [15], -4% (inactive). In experiment [8], the superoxide response (% of plate) is 105% (inactive). The aptamer binding inhibition in experiment [9] is 0% (inactive). In addition, the response in experiment [10] was -4.33% (inactive); in experiment [12], -3.91% (inactive). Moreover, in experiment [13], the binding (% of control) is 88.8% (inactive). Also, the efflux inhibition (fraction of control) in [14] was 0.24 (inactive). For the same compound, the differentiation response in experiment [16] is -8.55% (inactive).

In the case of `COc1ccc(-c2nc3c(=O)n(C)c(=O)[nH]c3n2CCc2ccccc2)cc1`, the percent of DMSO control GFP in [1] was 111% (inactive). Moreover, the GFP response vs DMSO is 103% (inactive) in experiment [2] and 93.1% (inactive) in experiment [4]. Further, in experiment [3], the percent response of DMSO control was 115% (inactive). In experiment [5], the GFP response, % of DMSO was 104% (inactive). In experiment [6], this compound showed a double positive events of 64%. Besides, the vesicle binding response in experiment [6] is 232% (inactive). In addition, the inhibition in [7] is 13.2% (inactive); in experiment [11] it was -0.08% (inactive); in experiment [15], 3% (inactive). In addition, the superoxide response (% of plate) in [8] was 107% (inactive). For the same compound, in experiment [9], the aptamer binding inhibition is 0% (inactive). In addition, the response in experiment [10] was 12.6% (inactive); in experiment [12] it was -6.09% (inactive). Also, in [13], the binding (% of control) is 99.3% (inactive). Moreover, in experiment [14], the efflux inhibition (fraction of control) is -0.13 (inactive). Also, the differentiation response in experiment [16] was -23.2% (inactive).
